Rows were chosen to be rich in hits. Some 2.9% of all compounds tested hit in one or more screens of this group.
D3 ag: qHTS of D3 Dopamine Receptor Agonist: qHTS. D(3) dopamine receptor (Homo sapiens), P35462. D3R DiscoveRx beta-arrestin cells, luminescence, 90 min. max activation, %. hit rate 0.58% among 410,000. AID 652048, 2013; in the data active = max activation above about 30%; note: 0% is about no effect
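Agonist-mode cell screen: cells plated at 1500/well and incubated overnight at 37 °C, then exposed to library compounds for 90 min at 37 °C. Detection reagent was added for 30–60 min at room temperature, and luminescence was read.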
D3 antag: qHTS of D3 Dopamine Receptor Antagonist: qHTS; hit rate 2.5% among 360,000; D(3) dopamine receptor (Homo sapiens), P35462; D3R cells, DiscoveRx beta-arrestin luminescence, antagonist mode; stronger effect = lower value; max response, negative = inhibition, %; in the data active = max response below about -50%; inconclusive = no clear call, values can overlap the other calls; note: % is set by controls: 0 for no effect and ±100 for the full control effect
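Cells plated overnight at 1500 cells/well, then exposed to library compounds with dopamine controls for 90 minutes at 37 degrees C. DiscoveRx reagent added for 30–60 minutes at room temperature; luminescence read, quantitative HTS format.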
B2AR arrestin: qHTS assay of beta-arrestin-biased ligands of beta2-adrenergic receptor | Beta-2 adrenergic receptor (Homo sapiens), P07550 | beta-arrestin recruitment to beta2AR, cell-based reporter | Potency, µM (titrated, usually from 46.1 µM), for inactives: at the top dose activation, actives largely listed as activators | hit rate 0.02% among 330,000;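 note: potency is the fitted concentration of half-maximal effect; 0% = DMSO controls and full agonism = EC100 isoproterenol or metaproterenol; nearly all actives have a fitted effect of over 65% in size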
Target sequence (P07550 whole entry, looked up): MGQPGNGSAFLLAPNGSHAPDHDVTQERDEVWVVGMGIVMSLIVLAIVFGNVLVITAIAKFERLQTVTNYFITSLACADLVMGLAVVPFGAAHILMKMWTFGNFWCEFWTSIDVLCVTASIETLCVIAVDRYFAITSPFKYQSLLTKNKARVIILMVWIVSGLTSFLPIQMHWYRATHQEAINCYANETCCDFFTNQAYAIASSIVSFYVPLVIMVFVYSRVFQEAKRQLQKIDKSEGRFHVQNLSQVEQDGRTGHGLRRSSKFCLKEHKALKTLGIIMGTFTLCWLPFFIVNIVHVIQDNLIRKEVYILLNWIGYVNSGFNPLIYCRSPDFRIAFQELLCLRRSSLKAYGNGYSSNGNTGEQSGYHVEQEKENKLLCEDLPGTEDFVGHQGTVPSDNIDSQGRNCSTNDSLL
a7 integrin act: qHTS for Activators of Integrin-Mediated Alleviation for Muscular Dystrophy | alpha7betagal myoblasts, beta-gal FDG fluorescence, 48 h | Potency, µM (series often up to 38.3 µM), for the others: at the highest dose activation, hits mostly activators | hit rate 0.064% among 350,000 | AID 624291, 2012;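 note: potency is the fitted concentration of half-maximal effect; 100% = response of the positive control SU9516; nearly all actives have a fitted effect of over 60% in size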
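alpha7betagal+/- myoblasts (passage 13, 250/well) treated 48 h at 37C with compounds at 1:260 dilution of DMSO stock. Lysed, then beta-galactosidase activity read as FDG fluorescence (ex 480/em 540) after 30 min, with pre-read for autofluorescence.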
IDH1 R132H inh: qHTS for Inhibitors of mutant isocitrate dehydrogenase 1 (IDH1): qHTS; AID 602179, 2012; Potency, µM (highest dose often 76.6 µM), without a hit: at the top dose activity change, negative = inhibition, hits mostly inhibitors; hit rate 0.093% among 390,000; IDH1-R132H enzyme, NADPH consumption, diaphorase/resazurin fluorescence; Isocitrate dehydrogenase [NADP] cytoplasmic (Homo sapiens), O75874; note: potency is the fitted concentration of half-maximal effect; % is set by controls: 0 for no effect and ±100 for the full control effect; nearly all actives have a fitted effect of over 65% in size
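IDH1-R132H (0.5 ug/mL dispensed) in pH 7.5 Tris buffer was preincubated 30 min with compound, then given a substrate mix of 0.016 mM NADPH and 2 mM alpha-KG for 80 min at room temperature; remaining NADPH was read by diaphorase/resazurin fluorescence.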
The depositor's hits bear a star; ! = not confirmed by another sample. Unless noted, calls come from the whole dose curve; as a rule, active = well fitted curve in the direction sought with a large enough effect; inconclusive = small, poorly fitted or top-dose-only effect, or another doubt; inactive = no such curve, though single readings can be large; an effect the other way counts as inactive or inconclusive.

How did CCn1c(C(=O)N2CCCC(C(=O)N3CCN(c4cc(C)ccc4C)CC3)C2)cc2sccc21 (configuration not stated) do in these assays?
D3 ag: -13; IDH1 R132H inh: 21%

How did CC(Sc1nc2c([nH]c3ccccc32)c(=O)n1-c1ccccc1)c1ccccc1 (configuration not stated) do in these assays?
D3 ag: -13; IDH1 R132H inh: 11%

Results for CCCCNC(=O)C1CCN(C/C(C)=C/c2ccccc2)CC1 ?
D3 ag: -13; D3 antag: -66*; B2AR arrestin: 0%; a7 integrin act: -16%; IDH1 R132H inh: -1%

What do the screens show for `COc1ncnc2c1sc1nc(-c3ccccc3)c3c(c12)CCCC3`?
D3 ag: 37*; D3 antag: 9; B2AR arrestin: 0%; a7 integrin act: 4%; IDH1 R132H inh: -6%

What do the screens show for `CCN(CC)CCn1c(NCc2nc3ccccc3n2Cc2ccccc2)nc2ccccc21`?
D3 ag: -34; D3 antag: -55*; B2AR arrestin: -1%; a7 integrin act: -44%; IDH1 R132H inh: 8%

What do the screens show for `COC(=O)c1c(-c2ccc(S(C)(=O)=O)cc2)sc2ccc(OC)cc12`?
D3 ag: 22; D3 antag: 0; B2AR arrestin: 0%; a7 integrin act: -36%; IDH1 R132H inh: 13%

What do the screens show for `COc1ccc(NCc2cc3cc4c(cc3n(CC(=O)Nc3cc(C)ccc3C)c2=O)OCCO4)cc1`?
D3 ag: -2; IDH1 R132H inh: -16%

What do the screens show for `CCC[C@@H]1C[C@@H](C(=O)N[C@@H]([C@H]2O[C@H](SC)[C@H](OP(=O)(O)O)[C@@H](O)[C@H]2O)[C@H](C)Cl)N(C)C1`?
D3 ag: -1

What do the screens show for `CC(OC(=O)c1ccc2c(c1)NC(=O)CS2)C(=O)c1ccc(F)cc1` (configuration not stated)?
D3 ag: 9; D3 antag: -1; B2AR arrestin: -1%; a7 integrin act: inconclusive; IDH1 R132H inh: 1%

How did COc1ccc(OCC(O)CN2CCN(c3ncccn3)CC2)cc1 (configuration not stated) do in these assays?
D3 ag: 31*; D3 antag: inconclusive; B2AR arrestin: 0%; a7 integrin act: 10%; IDH1 R132H inh: 7%

Results for CN(CCC#N)C(=O)COC(=O)c1nn(-c2ccccc2)c(=O)c2ccccc12 ?
D3 ag: -7; D3 antag: -58*; B2AR arrestin: 0%; a7 integrin act: 39%; IDH1 R132H inh: 0%

How did CCCn1c(/C=C/c2ccccc2)nc2ccccc21 do in these assays?
D3 ag: 31*!; D3 antag: 22; B2AR arrestin: 0%; a7 integrin act: -35%; IDH1 R132H inh: 19%

Results for O=C1C2C3C=CC(C4CC34)C2C(=O)N1CCCCN1CCN(c2ccc(F)cc2)CC1 (configuration not stated) ?
D3 ag: -32; D3 antag: -85*; a7 integrin act: -8%; IDH1 R132H inh: 1%

What do the screens show for `COc1ccc2c(c1)CCc1c(C(=O)Nc3ccc(OC)c(OC)c3)noc1-2`?
D3 ag: 34*; D3 antag: 14; B2AR arrestin: 0%; a7 integrin act: 17%; IDH1 R132H inh: 13%

Results for CCN(C(=O)c1cc2c(s1)-c1ccccc1OC2)c1cc(OC)ccc1OC ?
D3 ag: -12; D3 antag: -54*; B2AR arrestin: 5%; a7 integrin act: 5%; IDH1 R132H inh: -6%

Results for Cc1c(Cl)cccc1NC(=O)Cn1nc(C)c2sc3ccccc3c2c1=O ?
D3 ag: -11; IDH1 R132H inh: 9%

How did CCOC(=O)c1cccc(NC(=O)C2CCCN(c3nnc(C)c4c(C)n(-c5ccccc5)nc34)C2)c1 (configuration not stated) do in these assays?
D3 ag: 21; IDH1 R132H inh: 0%

What do the screens show for `CCCCCCCCSC1=CC(=O)C(OC)=C(OC)C1=O`?
D3 ag: -13; D3 antag: -106*; a7 integrin act: -63%; IDH1 R132H inh: 19%

Results for CN(C)C(=O)CSc1nc2ccccc2n1Cc1ccccc1 ?
D3 ag: -5; D3 antag: -3; B2AR arrestin: 0%; a7 integrin act: -11%; IDH1 R132H inh: 5%

How did CN1CCN(c2nc(-c3ccccc3)nc(-c3ccccc3)c2C#N)CC1 do in these assays?
D3 ag: -3; D3 antag: -29; B2AR arrestin: 0%; a7 integrin act: 23%; IDH1 R132H inh: 1%

What do the screens show for `Cc1ccc(S(=O)(=O)c2nc(-c3ccccc3Cl)oc2N2CCCCCC2)cc1`?
D3 ag: -8

Results for Cc1cccc(Cn2c(COc3ccc(Cl)cc3)nc3ccccc32)c1 ?
D3 ag: -20

How did CCNC(=S)NNC(=O)c1cc(-c2ccc(OC)cc2)nc2ccccc12 do in these assays?
D3 ag: 2; D3 antag: -6; B2AR arrestin: -1%; a7 integrin act: -6%; IDH1 R132H inh: 0%

What do the screens show for `Cc1ccc(C)c(N2CCN(CC3CCCCC3)CC2)c1`?
D3 ag: -14; D3 antag: -57*; B2AR arrestin: 0%; a7 integrin act: -37%; IDH1 R132H inh: 6%

Results for CCc1ccccc1OC[C@@H](O)CN[C@H]1CCCc2ccccc21 ?
D3 ag: -59; D3 antag: -53*; B2AR arrestin: 0%; IDH1 R132H inh: 2%

Results for O=S(=O)(c1ccc(Cl)cc1)c1snnc1-c1ccccc1 ?
D3 ag: -10; D3 antag: -64*; B2AR arrestin: -1%; a7 integrin act: -58%; IDH1 R132H inh: 11%

What do the screens show for `O=C(Nc1cc(C(F)(F)F)ccc1Cl)c1cnn(-c2ccccc2)c1-n1cccc1`?
D3 ag: 55*; IDH1 R132H inh: 17%

Results for C/C(=C\c1ccccc1)CN1CCC(C(=O)N2CCCCC2)CC1 ?
D3 ag: -12; D3 antag: -57*; B2AR arrestin: 0%; a7 integrin act: 4%; IDH1 R132H inh: 5%

Screening results deposited in PubChem by National Center for Advancing Translational Sciences (NCATS).
